Data from PubChem BioAssay.
Results with a measured potency or affinity are listed apart. Inconclusive results are not listed. Activity calls are given as the source filed them.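 Rule for the calls, unless noted: active = fitted dose curve reaches 40% lysis signal rise at or below the highest valid concentration tested for that sample; inconclusive = flat fit between 30% and 70%, or poor curve fit; inactive = signal falls, stays flat within 30%, or no crossing.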

Test: Cryptococcus neoformans growth inhibition, dose response, Alamar Blue, cherry-picks (AID 686998;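 active = falling signal with fitted half-maximal potency no higher than twice the top valid tested dose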)
Settings: 24 h; series mostly up to 35 µM

outcome, inactive:
Cc1cccc(C)c1NC(=O)C(CCc1ccccc1)N1CCC(c2ccccc2)CC1 (stereo unspecified)
C[C@@H]1CN([C@@H](C)CO)S(=O)(=O)c2ccc(C#CC3CC3)cc2O[C@H]1CN(C)CC1CCOCC1
COc1ccc(N(CC(=O)NCCSCc2ccc(C)cc2)S(=O)(=O)c2ccccc2)cc1
COc1ccccc1CN1CC[C@H]2[C@H](CO)Nc3ccc(C#Cc4ccccc4)cc3[C@H]21
O=C(Nc1ccccc1)N1CCCCN2[C@H](CO)[C@@H](c3ccc(C#CC4CC4)cc3)[C@@H]2C1
C[C@@H]1CN([C@@H](C)CO)S(=O)(=O)c2ccc(-c3ccccc3)cc2O[C@H]1CN(C)C(=O)C1CCCCC1
C[C@@H]1CN([C@H](C)CO)S(=O)(=O)c2ccc(C#Cc3ccc(F)cc3)cc2O[C@H]1CN(C)C(=O)NC1CCCC1
C[C@H]1CCCCO[C@H](CN(C)C(=O)Nc2ccc(F)cc2)[C@@H](C)CN([C@@H](C)CO)C(=O)c2cc(NS(=O)(=O)c3ccc(Cl)cc3)ccc2O1
COc1cccc(S(=O)(=O)N2C[C@@H](O)COC[C@H]3O[C@H](CC(=O)Nc4ccccc4)CC[C@@H]32)c1

Test: inducers of Cryptococcus neoformans cell lysis, dose response, AK release luminescence, cherry-picks (AID 687000);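 note: luminescent detection of adenylate kinase leaking from lysed yeast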
Settings: C. neoformans lysis, adenylate kinase release luminescence, 4 h, 100% = twice the neutral-control signal; series mostly up to 15 µM

outcome, inactive:
COc1cc(C(=O)Oc2ccccc2N)cc(OC)c1OC
C[C@@H]1CN([C@@H](C)CO)C(=O)CCCn2nncc2CO[C@@H]1CN(C)Cc1cccc(C(F)(F)F)c1
O=C(CN1CCOCC1)N1CC[C@@H]2[C@@H](CO)Nc3ccc(-c4ccccc4F)cc3[C@@H]21
COc1ccccc1C(=O)Nc1ccc2c(c1)OC[C@H](C)N(C(C)=O)C[C@H](C)[C@H](OC)CN(C)C2=O
C[C@@H]1CN([C@@H](C)CO)C(=O)c2cc(NS(=O)(=O)c3ccc(F)cc3)ccc2O[C@@H](C)CCCCO[C@H]1CN(C)S(=O)(=O)c1ccc(F)cc1
C[C@@H]1CN([C@H](C)CO)C(=O)c2cccc(NC(=O)Nc3ccccc3)c2O[C@@H]1CN(C)Cc1ccc(Cl)c(Cl)c1
C[C@@H]1CN([C@H](C)CO)C(=O)c2c(c3ccccc3n2C)-c2ccccc2CO[C@H]1CN(C)S(=O)(=O)c1ccc(Cl)cc1
C[C@@H](NC(=O)C[C@@H]1CC[C@H]2[C@@H](COC[C@@H](O)CN2Cc2cc(F)ccc2F)O1)c1ccccc1
CNC(=O)C[C@H]1CC[C@H]2[C@@H](COc3ccc(NC(=O)Nc4cccc(C#N)c4)cc3C(=O)N2C)O1
CCCN1CCCC[C@H]1C(=O)Nc1c(C)cccc1C
COc1cccc(S(=O)(=O)Nc2ccc3c(c2)OC[C@H](C)NC[C@@H](C)[C@H](OC)CN(C)C3=O)c1
COc1ccccc1C(=O)Nc1ccc2c(c1)C(=O)N(C)C[C@H](OC)[C@@H](C)CN(CC1CC1)[C@@H](C)CO2
Cc1cccc(-c2ccc([C@@H]3[C@H]4CN(C(=O)c5ccc6c(c5)OCO6)CCCCN4[C@H]3CO)cc2)c1
N#Cc1ccc(-c2ccc3c(c2)[C@H]2[C@H](CCN2C(=O)Cc2ccccc2)[C@@H](CO)N3)cc1
C[C@@H]1CCCCO[C@H](CN(C)Cc2ccc3c(c2)OCO3)[C@H](C)CN([C@H](C)CO)C(=O)c2cc(NC(=O)Nc3cccc4ccccc34)ccc2O1
CC(C)NC(=O)Nc1ccc2c(c1)C(=O)N([C@@H](C)CO)C[C@H](C)[C@@H](CN(C)Cc1ccc3c(c1)OCO3)OCCCC[C@@H](C)O2
CC=Cc1ccc2n(c1=O)C[C@H]1[C@H](CO)[C@@H](C(=O)N3CCc4ccccc4C3)N(C(=O)C3CC3)[C@@H]21 (mixture of isomers)
CNC(=O)CN(c1ccc(C)cc1)S(=O)(=O)c1ccccc1
C[C@H]1CN([C@@H](C)CO)C(=O)Cc2cc(NC(=O)CCCCCC(=O)Nc3ccccc3N)ccc2O[C@H]1CN(C)Cc1ccc2c(c1)OCO2
C[C@@H](NC(=O)C[C@@H]1CC[C@@H]2[C@H](COC[C@H](O)CN2Cc2cc(F)ccc2F)O1)c1ccccc1
CC(C)NC(=O)Nc1ccc2c(c1)CC(=O)N([C@H](C)CO)C[C@H](C)[C@H](CN(C)S(=O)(=O)c1ccc(Cl)cc1)O2
C[C@H](CO)N1C[C@H](C)[C@H](CN(C)Cc2ccccc2)Oc2cc(C#Cc3ccccn3)ccc2S1(=O)=O
